Sensor-assay potency score (higher = more potent) data for 84 sequences are collected here from the OligoGym collection.

Among the targets are KCNRG; KHDRBS3; KIF25; KPRP; KRT86; L1TD1; LARP1B; LIPA; LONP1; LRDD; LRRC15; LTA4H; MAN1C1; MCM6; MEPCE; MEN1; MEI1; MED31; MFNG; MIA; MFRP; MIB1.
Experiment in all cases: pooled miR-30 sensor sort-seq; sequence = guide strand
Common to all, as to settings: shRNA
Further: reference of the scale not given here.

In the assay with KCNRG, TTCGTGATGAGCACTTCAGGGC came in with a sensor-assay potency score (higher = more potent) of 0.363.
TAACACTTTCTGTCCCAGCTTC registered a sensor-assay potency score (higher = more potent) in the assay with KHDRBS3 of 0.341.
In the assay with KIF25, ATAACACAAACATTGTACCCAT came in with a sensor-assay potency score (higher = more potent) of 0.237.
For TAGAGTCACCGTAATTATCAGG, the sensor-assay potency score (higher = more potent) with KIF25 was -1.12.
Turning to TTGGTCTCCATGGCCATCCTGA, the sensor-assay potency score (higher = more potent) with KPRP was -0.799.
The same measure, in the same setting: in the case of TACTGAGGGAAACAGCTGCTGT it was -0.994.
On to TTGATCTCGGCAATGATGCAGT, for which, in the assay with KRT86, the sensor-assay potency score (higher = more potent) was -0.0305.
In the assay with L1TD1, TTAAATCTAATACCGGAGCTAT had a sensor-assay potency score (higher = more potent) of -1.12.
In the case of TAGTAATACATCATACTGGTAT, in the assay with LARP1B, the sensor-assay potency score (higher = more potent) is -0.0186.
As to TTTACTAATGAGATTTAGCTTC, the sensor-assay potency score (higher = more potent) with LARP1B is -0.374.
TTGACGTCGTAGACATCTGCAA: the sensor-assay potency score (higher = more potent) in the assay with LIPA was -0.272.
On to TTACAAAGTAGTATTCGCCCTG, for which the sensor-assay potency score (higher = more potent) with LIPA was 0.166.
The sequence TTTCCGTAACACCTTCTCCACT registered a sensor-assay potency score (higher = more potent) in the assay with LONP1 of -1.42.
Sequence TACAGGTCCAAGCTCAGCCGGT yielded a sensor-assay potency score (higher = more potent) in the assay with LRDD of -1.52.
Same read-out and setting: with AATCCTCTGAAGCATCTCCTGC the figure was -1.15.
Consider TTGCTGAAGACATTGTCGGGTA, for which the sensor-assay potency score (higher = more potent) with LRRC15 turned out to be 0.015.
Take TTGTCCATTGATCACTACTTTT: the sensor-assay potency score (higher = more potent) with LTA4H is -1.71.
Regarding TTGATGAGAAGAGAGATCCTTC, in the assay with LTA4H, the sensor-assay potency score (higher = more potent) was determined as 0.703.
With AATTGTGACAAAACTAAACTGT, the sensor-assay potency score (higher = more potent) with MAN1C1 came to 0.356.
Take ATATCTTCTGATATCATCGAGG: the sensor-assay potency score (higher = more potent) in the assay with MCM6 is -0.536.
In turn, TTGGATTCGGTAGTAGTTCTTG gave a sensor-assay potency score (higher = more potent) with MEPCE of 0.313.
In the assay with MEN1, TTCAGGTACAGCCAGCTCCGCT yielded a sensor-assay potency score (higher = more potent) of -1.42.
TAGACTAGCTGCAGGTCTGGGA: in the assay with MEI1, the sensor-assay potency score (higher = more potent) was -0.257.
For the sequence TTCATCTGCACTTGCGACTGTG, the sensor-assay potency score (higher = more potent) with MEN1 turned out to be 0.123.
The sequence TTCTTCACCAGCTCACGGCTGG yielded a sensor-assay potency score (higher = more potent) with MEN1 of -0.0281.
TTGCTCTGACACATTCCTGAGC had a sensor-assay potency score (higher = more potent) with MEI1 of -0.804.
Sequence TATGACATCGGAGACCTTCTTC gave a sensor-assay potency score (higher = more potent) with MEN1 of 0.751.
For the sequence TAAGAGTCTTTCTCTTGCCATA, the sensor-assay potency score (higher = more potent) with MEPCE was -1.25.
TAGTGTCGGATGTTTTGGCGGG: the sensor-assay potency score (higher = more potent) with MEPCE is -0.437.
Sequence ATGGTGAGTATAGACTAGCTGC had a sensor-assay potency score (higher = more potent) with MEI1 of -0.611.
TTGTAGTCCTGGATGACAGTGG: the sensor-assay potency score (higher = more potent) with MEN1 was 0.138.
On to TTGTGAGCTGTGTCCACTGGGC, for which the sensor-assay potency score (higher = more potent) with MEI1 is -0.159.
In the case of TGATGTGTCCGCTCCATCCAAG, the sensor-assay potency score (higher = more potent) with MEPCE is -1.38.
On to TTCTTCATCTGCACTTGCGACT, for which the sensor-assay potency score (higher = more potent) in the assay with MEN1 is -0.844.
The sequence AAAGGTAACAGACAGAAGCTTG gave a sensor-assay potency score (higher = more potent) in the assay with MEI1 of -0.962.
The sequence TCTTGCTCTGACACATTCCTGA had a sensor-assay potency score (higher = more potent) with MEI1 of 0.143.
Consider TAGTAGGTCTTGGCTGAGGCAA, for which, in the assay with MEN1, the sensor-assay potency score (higher = more potent) was -1.23.
Sequence TTGTGGTAGAGGGTGAGTGGGT showed a sensor-assay potency score (higher = more potent) in the assay with MEN1 of -0.985.
TAGTATTTGCAATAATTCCCAT: the sensor-assay potency score (higher = more potent) with MEPCE was -0.782.
As to TTGTGGAACAGGTACACAGGAC, the sensor-assay potency score (higher = more potent) with MEPCE was -0.946.
In turn, AACATGTGTAAACACTGAGGGT registered a sensor-assay potency score (higher = more potent) in the assay with MED31 of -0.84.
On the same count and under the same terms, in the case of TCCAACTCCAACTGAAACCGAA it was -1.04.
In the assay with MEI1, TGGAACAGGACTACTAAGCTGG showed a sensor-assay potency score (higher = more potent) of 0.124.
Sequence TAGATCTCCTCGTCTTCCCGGC returned a sensor-assay potency score (higher = more potent) in the assay with MEN1 of -0.0589.
The sequence TAACTGAGGCAGCTGGAGGGGC showed a sensor-assay potency score (higher = more potent) with MEPCE of -0.431.
In the assay with MEI1, TTCTCTGAATCTCTACTGGAGG returned a sensor-assay potency score (higher = more potent) of -0.666.
Take TACTTCAAAGAACTCCTTGTAG: the sensor-assay potency score (higher = more potent) in the assay with MEN1 is 0.208.
In turn, TTGTCTTTGAAGTAACCTCTTT gave a sensor-assay potency score (higher = more potent) with MED31 of -0.371.
In the assay with MEI1, TTTTCTGATTGCACTGACCATA gave a sensor-assay potency score (higher = more potent) of -0.486.
TAGCACTTTCTCCCAGTCCATC came in with a sensor-assay potency score (higher = more potent) with MEI1 of -1.62.
TTTCGAACGGTGGTGGTCCCTT: the sensor-assay potency score (higher = more potent) in the assay with MEPCE is -0.585.
In turn, TCATCTGCACTTGCGACTGTGC gave a sensor-assay potency score (higher = more potent) in the assay with MEN1 of -1.27.
Still for that read-out and setting: with TAGAGGGACAGGTCGACGGCGC the figure was -0.785.
Regarding TTGTTGGGGAAGACTGATGTGT, the sensor-assay potency score (higher = more potent) with MEPCE was -0.599.
Consider TTCTTGTAGATCGTTTCTGTAA, for which the sensor-assay potency score (higher = more potent) with MEPCE was -0.866.
On to TTGCTGTTGCTGCTCTGCCAAG, for which the sensor-assay potency score (higher = more potent) in the assay with MED31 was -1.72.
On to TAGTAGTTCTTGTAGATCGTTT, for which the sensor-assay potency score (higher = more potent) with MEPCE is -0.407.
Regarding TTGCACAAATTCCAACTCCAAC, the sensor-assay potency score (higher = more potent) with MED31 was -1.8.
The same measure, in the same setting: with TCTAACATGTGTAAACACTGAG the figure was 0.543.
The sequence TTGCGCACTAACGACACGCCGG showed a sensor-assay potency score (higher = more potent) with MEI1 of -1.01.
TTCAGATGCACCCACTTGGTGA showed a sensor-assay potency score (higher = more potent) with MEPCE of -1.03.
The sequence TTGCGATTGATGCAGAAGCCAG showed a sensor-assay potency score (higher = more potent) with MFNG of -1.46.
Consider TGGTCCGCACACAGCTTCCGGT, for which the sensor-assay potency score (higher = more potent) with MIA was -1.49.
In the case of TTGGTGAGGGTACTGCTGCAGG, in the assay with MFRP, the sensor-assay potency score (higher = more potent) is -0.958.
TTGACCACTGACTTTTTCCTTA came in with a sensor-assay potency score (higher = more potent) in the assay with MIB1 of 0.24.
TAGAAGTTTAATTCGTTCCAGG: in the assay with MIB1, the sensor-assay potency score (higher = more potent) was found to be 0.00519.
In the assay with MFNG, AACTGTACCAGCCTCGTGCGGT had a sensor-assay potency score (higher = more potent) of -0.733.
Regarding TTTGCCAGGTTTCAGGGTCTGG, the sensor-assay potency score (higher = more potent) with MIA is -1.17.
In the case of TGAAGTTGTGGAACTGTAGTTC, the sensor-assay potency score (higher = more potent) with MFRP turned out to be 0.0577.
In turn, ATTGACATTGGTATTATCCTTG gave a sensor-assay potency score (higher = more potent) with MIB1 of 0.229.
Consider TTAAAGTCTCAAACATTCCATC, for which the sensor-assay potency score (higher = more potent) in the assay with MIB1 is -0.848.
As to TACTGCTGCAGGTAGCTGGGAG, the sensor-assay potency score (higher = more potent) in the assay with MFRP was -0.172.
With TCTCGGACAATGCTACTGGGGA, the sensor-assay potency score (higher = more potent) with MIA is -1.23.
As for TTTGTCTGTCTTCACATCGACT, the sensor-assay potency score (higher = more potent) with MIA was -0.999.
Take TATGCTGTCGTTCAACAGCAAG: the sensor-assay potency score (higher = more potent) with MIB1 was -1.72.
The sequence TGGAACTGTAGTTCTATGCTGT returned a sensor-assay potency score (higher = more potent) with MFRP of -0.0204.
With TGTCTGTCTTCACATCGACTTT, the sensor-assay potency score (higher = more potent) with MIA is -1.3.
Sequence TAGTTCTATGCTGTGTCCGGCA yielded a sensor-assay potency score (higher = more potent) in the assay with MFRP of -0.362.
Sequence TTTAGATAGTAAAACACGCATT came in with a sensor-assay potency score (higher = more potent) with MIB1 of -0.883.
In the case of TCACATAGTTGTCATCGTCCAC, the sensor-assay potency score (higher = more potent) with MFNG is -0.585.
In the assay with MFRP, TATGCTGAGGGCTTCGATCTTG registered a sensor-assay potency score (higher = more potent) of -0.113.
TGGTGTTGTAGCTCAGACCGAG returned a sensor-assay potency score (higher = more potent) with MFRP of -0.523.
Regarding TTCAGGGTCTGGTCCTCTCGGA, the sensor-assay potency score (higher = more potent) with MIA is -0.169.
As to TTGGGCATAGGACCACCCCTGA, in the assay with MIA, the sensor-assay potency score (higher = more potent) was -1.13.
